{"source": "PubChem BioAssay (EPA / NIEHS)", "note": "Active and inactive are the calls of the source. Rule for the calls: active = hit-call score of the fitted dose curve at least 0.9, where 1 is the maximum; inactive = score below 0.9.", "data": [{"experiment": "CEETOX_H295R_OHPROG: CeeTox H295R High-throughput Steroidogenesis Assay for OH-Progesterone (OHPROG) (AID 2283435);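 for AC50: 17alpha-hydroxyprogesterone secreted into medium measured by HPLC-MS/MS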", "conditions": "actives raise or lower the signal", "how_it_was_run": "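Medium steroid levels read by LC-MS/MS after 48 h chemical treatment (0.1% DMSO) of human adrenal H295R cells that had been forskolin-primed (10 uM, 48 h). Gain or loss fitted against DMSO; MTT cytotoxicity checked per well.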", "values": [{"smiles": "O=c1[nH]cccc1O", "AC50": "8.78 µM (active)"}, {"smiles": "CC1CCCCC1", "outcome": "inactive"}, {"smiles": "N#Cc1ccccc1O", "AC50": "30.1 µM (active)"}, {"smiles": "OCCC(O)CO", "note": "(stereo not drawn)", "outcome": "inactive"}, {"smiles": "CCn1c2ccccc2c2ccccc21", "AC50": "50 µM (active)"}, {"smiles": "CCCCC(CC)COC(=O)c1ccc(N(C)C)cc1", "note": "(stereo not drawn)", "AC50": "6.74 µM (active)"}, {"smiles": "CCOCOCC", "outcome": "inactive"}, {"smiles": "CN1CN(C)CN(C)C1", "outcome": "inactive"}, {"smiles": "Cc1cccc(C)n1", "outcome": "inactive"}, {"smiles": "O=C(c1ccccc1)c1ccc(Cl)cc1", "AC50": "37.9 µM (active)"}, {"smiles": "Nc1cccnc1N", "outcome": "inactive"}, {"smiles": "O=C1c2ccccc2C(=O)c2c(Cl)cccc21", "outcome": "inactive"}]}, {"experiment": "CEETOX_H295R_ANDR: CeeTox H295R High-throughput Steroidogenesis Assay for Androstenedione (ANDR) (AID 2283436)", "conditions": "actives raise or lower the signal", "how_it_was_run": "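Steroidogenesis in H295R adrenal cells after 48 h dosing; androstenedione quantified by LC-MS/MS, with DMSO as negative control and baseline for bidirectional curve fitting.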", "values": [{"smiles": "Oc1ccc2c(c1)CCC2", "outcome": "inactive"}, {"smiles": "CC1CCCCC1", "outcome": "inactive"}, {"smiles": "CCn1c2ccccc2c2ccccc21", "AC50": "50 µM (active)"}, {"smiles": "CCOCOCC", "outcome": "inactive"}, {"smiles": "Cc1cccc(C)n1", "outcome": "inactive"}, {"smiles": "O=C(c1ccccc1)c1ccc(Cl)cc1", "outcome": "inactive"}, {"smiles": "O=C1c2ccccc2C(=O)c2c(Cl)cccc21", "outcome": "inactive"}]}, {"experiment": "CEETOX_H295R_CORTIC: CeeTox H295R High-throughput Steroidogenesis Assay for Corticosterone (CORTIC) (AID 2283437);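 note: corticosterone secreted into medium quantified by mass spectrometry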", "conditions": "actives raise or lower the signal", "how_it_was_run": "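Steps: seed H295R, adhere overnight; 10 uM forskolin 48 h; replace with chemical (0.1% DMSO) 48 h; extract medium with MTBE; quantify corticosterone by HPLC-MS/MS; score bidirectionally vs DMSO.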", "values": [{"smiles": "O=c1[nH]cccc1O", "outcome": "inactive"}, {"smiles": "Oc1ccc2c(c1)CCC2", "outcome": "inactive"}, {"smiles": "CC1CCCCC1", "outcome": "inactive"}, {"smiles": "N#Cc1ccccc1O", "outcome": "inactive"}, {"smiles": "OCCC(O)CO", "note": "(stereo not drawn)", "outcome": "inactive"}, {"smiles": "CCn1c2ccccc2c2ccccc21", "outcome": "inactive"}, {"smiles": "CCCCC(CC)COC(=O)c1ccc(N(C)C)cc1", "note": "(stereo not drawn)", "outcome": "inactive"}, {"smiles": "CCOCOCC", "outcome": "inactive"}, {"smiles": "CN1CN(C)CN(C)C1", "outcome": "inactive"}, {"smiles": "Cc1cccc(C)n1", "outcome": "inactive"}, {"smiles": "O=C(c1ccccc1)c1ccc(Cl)cc1", "outcome": "inactive"}, {"smiles": "Nc1cccnc1N", "outcome": "inactive"}, {"smiles": "O=C1c2ccccc2C(=O)c2c(Cl)cccc21", "outcome": "inactive"}]}, {"experiment": "CEETOX_H295R_CORTISOL: CeeTox H295R High-throughput Steroidogenesis Assay for Cortisol (AID 2283438)", "conditions": "actives raise or lower the signal", "how_it_was_run": "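Cortisol measured by HPLC-MS/MS after MTBE extraction of medium from H295R cells exposed 48 h to chemical (0.1% DMSO), following 48 h prestimulation with 10 uM forskolin. Viability assessed by MTT in the same wells.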", "values": [{"smiles": "O=c1[nH]cccc1O", "outcome": "inactive"}, {"smiles": "Oc1ccc2c(c1)CCC2", "outcome": "inactive"}, {"smiles": "CC1CCCCC1", "outcome": "inactive"}, {"smiles": "N#Cc1ccccc1O", "outcome": "inactive"}, {"smiles": "OCCC(O)CO", "note": "(stereo not drawn)", "outcome": "inactive"}, {"smiles": "CCn1c2ccccc2c2ccccc21", "outcome": "inactive"}, {"smiles": "CCCCC(CC)COC(=O)c1ccc(N(C)C)cc1", "note": "(stereo not drawn)", "outcome": "inactive"}, {"smiles": "CCOCOCC", "outcome": "inactive"}, {"smiles": "CN1CN(C)CN(C)C1", "outcome": "inactive"}, {"smiles": "Cc1cccc(C)n1", "outcome": "inactive"}, {"smiles": "O=C(c1ccccc1)c1ccc(Cl)cc1", "outcome": "inactive"}, {"smiles": "Nc1cccnc1N", "outcome": "inactive"}, {"smiles": "O=C1c2ccccc2C(=O)c2c(Cl)cccc21", "outcome": "inactive"}]}, {"experiment": "CEETOX_H295R_DOC: CeeTox H295R High-throughput Steroidogenesis Assay for DOC (AID 2283439)", "conditions": "actives raise or lower the signal", "how_it_was_run": "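11-Deoxycorticosterone quantified in medium by MTBE extraction and HPLC-MS/MS after 48 h chemical exposure (0.1% DMSO) of forskolin-primed (10 uM, 48 h) H295R cells. Same-well MTT viability; data fitted bidirectionally against DMSO.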", "values": [{"smiles": "O=c1[nH]cccc1O", "AC50": "5.07 µM (active)"}, {"smiles": "Oc1ccc2c(c1)CCC2", "outcome": "inactive"}, {"smiles": "CC1CCCCC1", "outcome": "inactive"}, {"smiles": "N#Cc1ccccc1O", "AC50": "77.7 µM (active)"}, {"smiles": "OCCC(O)CO", "note": "(stereo not drawn)", "outcome": "inactive"}, {"smiles": "CCn1c2ccccc2c2ccccc21", "outcome": "inactive"}, {"smiles": "CCCCC(CC)COC(=O)c1ccc(N(C)C)cc1", "note": "(stereo not drawn)", "AC50": "6.74 µM (active)"}, {"smiles": "CCOCOCC", "outcome": "inactive"}, {"smiles": "CN1CN(C)CN(C)C1", "outcome": "inactive"}, {"smiles": "Cc1cccc(C)n1", "outcome": "inactive"}, {"smiles": "O=C(c1ccccc1)c1ccc(Cl)cc1", "outcome": "inactive"}, {"smiles": "Nc1cccnc1N", "outcome": "inactive"}, {"smiles": "O=C1c2ccccc2C(=O)c2c(Cl)cccc21", "outcome": "inactive"}]}]}
